Test results taken from PubChem BioAssay AID2629 (Broad Institute, 2010).
Hit rate of the full screen: of about 320,000 compounds, about 1,900 (0.59%) were called active. The list comes from a sample in which actives are over-represented; it also holds similar structures and randomly drawn compounds. Values without a mark were called inactive. Rule as the data show it: active = inhibition mostly above about 10% (no sharp cut-off); inactive = mostly below about 6.7%.

Molecular target: Protein LANA1 (Human herpesvirus 8 type P (isolate GK18)) (UniProt Q9QR71)
Sequence (Q9QR71 whole entry, looked up): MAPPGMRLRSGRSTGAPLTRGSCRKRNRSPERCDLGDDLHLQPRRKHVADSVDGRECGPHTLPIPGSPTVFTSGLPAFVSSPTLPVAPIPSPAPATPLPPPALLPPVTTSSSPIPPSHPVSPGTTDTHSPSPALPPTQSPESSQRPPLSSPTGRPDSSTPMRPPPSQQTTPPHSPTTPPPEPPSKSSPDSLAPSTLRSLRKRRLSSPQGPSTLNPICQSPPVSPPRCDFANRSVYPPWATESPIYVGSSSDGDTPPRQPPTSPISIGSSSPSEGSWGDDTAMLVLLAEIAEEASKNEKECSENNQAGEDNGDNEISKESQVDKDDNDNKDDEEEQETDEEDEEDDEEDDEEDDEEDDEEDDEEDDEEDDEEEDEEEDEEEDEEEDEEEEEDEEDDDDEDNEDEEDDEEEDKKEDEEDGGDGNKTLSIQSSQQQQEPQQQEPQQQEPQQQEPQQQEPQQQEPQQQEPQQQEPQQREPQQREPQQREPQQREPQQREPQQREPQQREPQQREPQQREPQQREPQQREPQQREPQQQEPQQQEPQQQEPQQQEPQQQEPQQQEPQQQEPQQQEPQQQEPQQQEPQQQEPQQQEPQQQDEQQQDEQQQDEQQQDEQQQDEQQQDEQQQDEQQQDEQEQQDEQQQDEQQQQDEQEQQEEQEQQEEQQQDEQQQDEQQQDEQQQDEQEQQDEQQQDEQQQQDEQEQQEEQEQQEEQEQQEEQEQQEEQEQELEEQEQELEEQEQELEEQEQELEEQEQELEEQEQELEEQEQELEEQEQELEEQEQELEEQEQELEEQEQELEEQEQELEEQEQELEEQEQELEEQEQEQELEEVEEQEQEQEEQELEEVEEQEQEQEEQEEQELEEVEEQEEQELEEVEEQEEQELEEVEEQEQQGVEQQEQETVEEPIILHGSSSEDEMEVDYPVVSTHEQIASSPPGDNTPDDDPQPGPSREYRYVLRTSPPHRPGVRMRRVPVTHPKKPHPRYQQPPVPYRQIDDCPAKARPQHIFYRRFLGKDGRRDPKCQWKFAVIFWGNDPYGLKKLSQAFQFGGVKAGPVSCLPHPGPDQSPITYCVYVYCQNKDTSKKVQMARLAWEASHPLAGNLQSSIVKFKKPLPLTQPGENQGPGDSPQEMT
Assay: blockers of LANA interaction with H2A/H2B – biochemical, FP readout, HTS, primary screen (AID 2629)
Conditions: cell-free LANA-H2A/H2B peptide, fluorescence polarization, active compounds read high, concentration not given here

Compound	inhibition
CC(=O)Nc1cccc(-c2nc3ccccc3s2)c1C	55.2% (active)
COc1ccc(C(=O)NC2CC2)cc1OC1CCN(Cc2ccc(SC)cc2)CC1	12.2% (active)
CC(=O)NC12CC3CC(C1)CC(C(=O)N1CCN(C(=O)c4ccco4)CC1)(C3)C2	-0.808%
CCNC(=O)c1cccc(NC(=O)C2CC(=O)N(CCc3ccccc3)C2)c1 (stereo not drawn)	75.8% (active)
CN(CC(=O)Nc1cccc(F)c1)C(=O)C1CC(=O)N(CCc2ccccc2)C1 (stereo not drawn)	-5.92%
Nc1c(-c2ccccc2)nnn1Cc1ccccc1	-2.36%
COc1ccc(C(=O)NCCn2nc(C)cc2C)cc1OC1CCN(C(C)=O)CC1	0.74%
O=C(CN1CCc2ccccc2C1)Nc1cccc(S(=O)(=O)N2CCOCC2)c1	2.86%
Cn1cc(CN2CCC(C(O)CCc3ccccc3)CC2)c(-c2ccccc2F)n1 (stereo not drawn)	1.03%
S=c1[nH]nc(Nc2ccccc2)s1	6.41%
Cc1nnc(-c2ccc(Oc3ccc(C)c(C)c3)c([N+](=O)[O-])c2)o1	0.884%
CCCCN(C(=O)c1ccc(S(=O)(=O)N2CCOCC2)cc1)C1CCS(=O)(=O)C1 (stereo not drawn)	3.61%
O=C(NCCOc1ccccc1F)Nc1ccc(Br)cc1	1.21%
Oc1ccc(-c2onc3ccc(Cl)cc23)cc1	3.12%
Brc1ccc(-c2n(-c3ccccn3)c3ccccc3[n+]2-c2ccccn2)cc1	5.04%
Cc1cccc(NS(=O)(=O)c2ccc(C)c(C(=O)NCC(c3ccccc3)N(C)C)c2)c1 (stereo not drawn)	70.5% (active)
COc1ccc(C2N=C(N)N=C(N)N2c2ccccc2)cc1OC (stereo not drawn)	-6.16%
Cc1cccc(C2c3[nH]c4ccccc4c3CCN2C(=O)c2cc(-c3cccn3C)n[nH]2)n1 (stereo not drawn)	1.43%
O=C(Nc1nnc(-c2ccccc2)o1)c1cc(-c2cccs2)nc2ccccc12	14.9% (active)
Cc1onc(-c2ccccc2Cl)c1C(=O)N(Cc1ccc(N(C)C)cc1)C(C)C	12.7% (active)

Compound	inhibition
CCN1C(=O)[C@H]2[C@@H](c3ccc(C)cc3)N3C(=O)N(c4cccc(Br)c4)C(=O)[C@@]3(CC)[C@H]2C1=O	-2.34%
C=CCC[C@@H](Cc1ccc(F)cc1)C(=O)OC[C@H](Cc1c[nH]c2ccccc12)NC(=O)[C@@H](CC=C)CC(=O)N(CCO)Cc1ccccc1	3.67%
COC(=O)c1ccc(CSc2nncn2C)cc1	5.16%
COc1ccc(N2CCN(Cc3ccc(Br)s3)CC2)cc1	0.937%
Cc1nc(NC(CC(C)C)C(=O)O)c2nc(C)oc2n1 (stereo not drawn)	11.3% (active)
C[N+](C)(C)CCNC(=O)c1cc[n+](Cc2ccccc2)c(/C=N/O)c1	-2.86%
O=C(O)Cc1ccc(NCc2ccccc2Cl)cc1	4.61%
CCN(CCn1cccn1)Cc1nc(-c2ccc(C(=O)OC)cc2)no1	0.645%
Cc1noc(C)c1COc1ccc(C(=O)NCCOc2ccccc2)cc1	2.1%
O=C(CS(=O)(=O)c1cn(Cc2ccc(Cl)cc2)c2ccccc12)N1CCOCC1	0.389%
Cc1ccc(CN(C(=O)c2sc3ccccc3c2Cl)C2CCS(=O)(=O)C2)cc1 (stereo not drawn)	2.69%
O=C(Nc1ccccc1F)c1ccc2c(c1)OCO2	-1.38%
CC[N+](C)(CC)CCC[n+]1c(-c2ccccc2)c2cc(N)ccc2c2ccc(N)cc21	37% (active)
N#CC1=C(SCc2ccccc2)NC(=O)C(C#N)C12CCCC2 (stereo not drawn)	15% (active)
COc1ccc(C(=O)NC(=S)N2CCCCC2c2cccnc2)cc1OC (stereo not drawn)	-0.0544%
COc1ccc2oc(=N)c(C(=O)Nc3ccc(Br)cc3)cc2c1	1.77%
Cc1nn(-c2cc(Cl)ccc2N)c(=O)c2ccccc12	0.97%
Cc1noc(C)c1NC(=O)Nc1cccc2c1O[C@H](CN(C)S(=O)(=O)c1c(C)noc1C)[C@@H](C)CN([C@H](C)CO)C2=O	-5.54%
Cc1c(C(=O)NCCN(C)C)oc2ccc(S(=O)(=O)N3CCCC3)cc12	0.441%
COc1ccc(NC(=O)C2CCCN(S(=O)(=O)c3cccc4cccnc34)C2)cc1 (stereo not drawn)	-2.43%

Compound	inhibition
Cc1onc(-c2ccccc2)c1C(=O)Nc1ccccc1C#N	1.04%
O=C(Nc1cccc(F)c1)NC1CCCCCCC1	0.578%
COC(=O)c1cnc(Nc2cc(C)ccc2OC)c2ccccc12	-2.27%
Cc1cccc(NS(=O)(=O)c2ccc(C)c(C(N)=O)c2)c1	2.17%
CCOc1ccc(NC(=O)CN(C)C(=O)c2c(C)noc2C)cc1OCC	-1.42%
O=C(Nc1ccccn1)C1CCN(S(=O)(=O)c2ccccc2)CC1	-0.314%
COCCNc1ncnc2c1nc1n2CCCC1	3%
Cc1ccc(NC(=O)C(C)Sc2nnc(C3CC3)n2C2CC2)cc1S(=O)(=O)N1CCOCC1 (stereo not drawn)	-1.97%
COc1ccccc1CNC(=O)C1CCCN(S(=O)(=O)c2cccc3cccnc23)C1 (stereo not drawn)	138% (active)
Cn1c(=O)c(=O)n(C)c2cc(S(=O)(=O)NCCN3CCN(c4ccccc4F)CC3)ccc21	2.45%
CCCn1nc(Oc2nc(NC(C)C)nc(N(C)C)n2)ccc1=O	-2.39%
CC(=O)c1ccc(S(=O)(=O)NC2CC(=O)N(c3ccc4c(c3)OCCO4)C2)cc1 (stereo not drawn)	-5.02%
Cc1cc(NC(=O)CN2C(=O)NC(CC(C)C)C2=O)no1 (stereo not drawn)	-2.81%
Oc1ccccc1CNc1ncc(Br)cc1Br	-2.38%
CC1=C(C(=O)OCc2ccccc2)C(c2ccco2)n2ncnc2N1 (stereo not drawn)	-3.53%
CCn1cc(C(=O)NCCCN2CCCCCC2)c(=O)c2cc(S(=O)(=O)N3CCc4ccccc4C3)ccc21	1.1%
COc1ccc(S(=O)(=O)N(C)C[C@@H]2Oc3ccc(NC(=O)Nc4c(C)noc4C)cc3C(=O)N([C@H](C)CO)C[C@@H]2C)cc1	4.41%
COC(=O)CSc1nc2ccccc2c(=O)n1Cc1ccccc1	2.39%
